Assay outcomes deposited in PubChem BioAssay by National Center for Advancing Translational Sciences (NCATS).
IL1B secr inh: qHTS for Inhibitors of Inflammasome Signaling: IL-1-beta AlphaLISA Primary Screen. THP-1 LPS/ATP IL-1B secretion, AlphaLISA, 16 h; active compounds read low. activity change, % at 57.5 µM. AID 743279, 2014. hit rate 4.7% among 360,000; in the data active = activity change below about -50%; inconclusive = mostly about -30% to -49%
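THP-1 cells pretreated 1 hr with compounds (up to 57.5 uM final), then stimulated with LPS (250 ng/mL final) plus ATP (1.25 mM final); secreted IL-1B measured by AlphaLISA after 16 hr, decreased signal indicating inhibition.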
Gal4-VP16 FLuc: VP16 counterscreen qHTS for inhibitors of ROR gamma transcriptional activity. Drosophila S2 Gal4-VP16 UAS-luciferase, luminescence, 20 h. Potency, µM (titrated, usually from 53.6 µM), for the others: top-dose activity, negative = inhibition, usual class: inhibitors. hit rate 3.5% among 310,000;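 also: Gal4-VP16 expression switched on by copper sulfate through the metallothionein promoter; potency is read from the fitted curve at half-maximal effect; nearly all actives have a fitted effect of over 50% in size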
TDP1 cell noCPT: qHTS for Inhibitors of human tyrosyl-DNA phosphodiesterase 1 (TDP1): qHTS in cells in absence of CPT | DT40 Tdp1-/- hTDP1 cells, no CPT, ATP luminescence, 48 h | hit rate 15% among 420,000 | Potency, µM (highest dose often 46.2 µM), for inactives: top-dose activity change, negative = growth inhibition, actives largely listed as inhibitors | AID 686978, 2013; also: potency is read from the fitted curve at half-maximal effect; nearly all actives have a fitted effect of over 55% in size
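Luminescent ATP content (CellTiter-Glo) served as the growth readout. Knockout chicken DT40 cells expressing human TDP1 were exposed to compounds without camptothecin for a minimum 48 hr at 37 °C.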
RORg inh: qHTS for inhibitors of ROR gamma transcriptional activity; hit rate 5.4% among 310,000; Drosophila S2 Gal4-RORgamma UAS-luciferase reporter, 20 h; Potency, µM (titrated, usually from 53.6 µM), for the others: at the highest dose activity change, negative = inhibition, most hits filed as inhibitors; also: potency is read from the fitted curve at half-maximal effect; nearly all actives have a fitted effect of over 60% in size
Target sequence (P51450 whole entry, looked up, the tested form may be a part): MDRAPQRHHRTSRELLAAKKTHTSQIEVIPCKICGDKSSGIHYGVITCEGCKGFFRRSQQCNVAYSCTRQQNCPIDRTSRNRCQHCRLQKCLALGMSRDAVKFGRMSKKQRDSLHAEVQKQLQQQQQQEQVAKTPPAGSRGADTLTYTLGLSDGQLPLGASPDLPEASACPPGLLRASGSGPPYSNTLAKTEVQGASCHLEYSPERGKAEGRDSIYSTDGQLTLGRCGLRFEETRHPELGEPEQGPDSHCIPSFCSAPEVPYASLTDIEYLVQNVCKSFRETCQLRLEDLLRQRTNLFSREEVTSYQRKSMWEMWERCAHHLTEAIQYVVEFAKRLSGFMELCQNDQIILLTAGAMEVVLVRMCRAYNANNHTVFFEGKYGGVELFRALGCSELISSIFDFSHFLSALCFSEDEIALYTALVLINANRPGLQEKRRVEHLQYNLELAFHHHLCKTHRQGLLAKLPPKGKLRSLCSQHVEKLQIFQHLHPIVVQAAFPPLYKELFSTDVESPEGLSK
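Stably transfected Drosophila Schneider cells are the test system, with ROR gamma fused to Gal4 and luciferase under UAS control; luminescence is read after 20 hr of 700 uM copper sulfate induction at ambient temperature.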
LDHA block: qHTS assay for inhibitors of human lactate dehydrogenase | AID 1347041, 2019 | L-lactate dehydrogenase A chain (Homo sapiens), P00338 | activity change, % (values are at about 110 or 230 µM) | hit rate 0.15% among 480,000 | purified LDHA, NADH/diaphorase-resazurin fluorescence; active compounds read low; in the data active = activity change below about -30%; inconclusive = mostly about -25% to -30%;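 also: plate controls were DMSO wells for no effect and wells without enzyme for full effect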
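Human LDH5 at 2 nM final in Tris HCl pH 7.4 with 0.06 mM NADH and 0.2 mM pyruvate, reacted 5 minutes at room temperature. Remaining NADH coupled via diaphorase/resazurin; resorufin fluorescence read at 0 and 20 minutes, normalized to enzyme-free and DMSO wells.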
DT40 TDP1 CPT: qHTS for Inhibitors of human tyrosyl-DNA phosphodiesterase 1 (TDP1): qHTS in cells in presence of CPT; chicken DT40 Tdp1-/-;hTDP1 cells + 20 nM CPT, ATP luminescence, 48 h; Potency, µM (top dose mostly 46.2 µM), without a hit: at the top dose activity change, negative = growth inhibition, actives largely listed as inhibitors; hit rate 12% among 420,000; AID 686979, 2013; also: potency is read from the fitted curve at half-maximal effect; nearly all actives have a fitted effect of over 55% in size
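Chicken DT40 Tdp1-/- cells stably complemented with human TDP1 were seeded at 400 cells/well in medium containing 20 nM camptothecin, exposed to pin-transferred compounds, and grown at 37 °C for at least 48 hr. Viability was read as ATP luminescence.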
An asterisk follows results filed as active; u = inconclusive; x = not tested or not shown. The list is not random: actives were taken first. Their share in the collection is about 18%. Unless noted, calls follow the shape of the dose curve; as a rule, active = well fitted curve in the direction sought with a large enough effect; inconclusive = small, poorly fitted or top-dose-only effect, or another doubt; inactive = no such curve, though single readings can be large; an effect the other way counts as inactive or inconclusive. Unless noted, % is scaled to controls: 0 for no effect and ±100 for the full control effect.

SMILES	IL1B secr inh	Gal4-VP16 FLuc	TDP1 cell noCPT	RORg inh	LDHA block	DT40 TDP1 CPT
Cc1ccccc1C(=O)Oc1cccc(C)c1C	x	x	x	x	-8	x
COc1ccccc1/C=N/NC(=O)c1ccc(C)nc1	2	-1%	14%	17%	-7	1%
O=C1C2C3C=CC(c4ccccc4)(C2C(=O)N1c1cccc(Cl)c1)C1C(=O)N(c2cccc(Cl)c2)C(=O)C31 (stereo not given)	-3	-10%	15µM*	20%	-5	15µM*
N#Cc1cccc(C(=O)NC2CCCCC2C(F)(F)F)c1 (stereo not given)	x	x	x	x	1	x
CCN(Cc1ccc(OC)c(F)c1)C(=O)c1n[nH]c(=O)c2ccccc12	x	x	x	x	9	x
CCCCN(C(=O)C1CCC(CNS(=O)(=O)c2cccc3nsnc23)CC1)c1ccccc1 (stereo not given)	x	x	21µM*	x	-2	u
CCOC(=O)N1CCN(C(=O)CS(=O)Cc2nc(-c3ccc(C)cc3)oc2C)CC1 (stereo not given)	7	-1%	-29%	11%	-14	12%
COc1cc(/C=N/NC(=O)c2cccc3ccccc23)ccc1OCC(N)=O	65	x	5.8µM*	x	1	u
C[C@H](CO)N1C[C@H](C)[C@@H](CN(C)Cc2ccc(Cl)c(Cl)c2)OCCCC[C@H](C)Oc2ccc(NC(=O)CCC(F)(F)F)cc2C1=O	-18	x	15µM*	x	3	23µM*
O=C(CCl)Nc1cc(SCC(O)CO)cc([N+](=O)[O-])c1 (stereo not given)	-101*	5µM*	u	u	1	4.6µM*
O=C(OCCCCN1C(=O)c2ccccc2C1=O)c1n[nH]c2ccccc12	12	32µM*	u	-110%	-3	u
Cc1ccc(S(=O)(=O)Nc2nc3ccccc3nc2Nc2cccc(C(=O)O)c2)cc1	x	x	x	x	0	x
C/C(=N\NC(=O)COc1ccccc1-c1ccccc1)c1cccnc1	19	5%	21µM*	20%	-1	u
Cc1cccc(-n2c(-c3ccoc3C)n[nH]c2=S)c1	17	u	u	8.9µM*	-4	-2%
CCc1ccccc1NC(=O)c1nnn(CC(=O)Nc2ccccc2C)c1N	18	-1%	7%	1%	-4	1%
Cc1cccc(CNC(=O)CCCNC(=O)C(C)(C)C)c1	x	x	x	x	5	x
CCCc1cc(C(=O)N/N=C/c2ccc(C)o2)c2ccccc2n1	61	0%	u	10µM*	3	u
COc1ccc(/C=N\NC(=O)c2ccccc2OC)cc1COc1ccccc1C	-19	-17%	u	u	0	16µM*
C[C@H](NC(=O)Cc1ccccc1)C(=O)N1CCC2(CC1)NCCc1[nH]cnc12	12	-7%	1%	-36%	-9	-22%
Cc1ccc(NC(=O)CSc2ncc(-c3ccc(F)cc3)o2)cc1Cl	x	x	x	x	-1	x
CC1CCc2c(sc3[nH]c(=S)n(C)c(=O)c23)C1 (stereo not given)	53	0.89µM*	u	0.56µM*	-10	-26%
CCCCNS(=O)(=O)c1ccc2nc(SCC(=O)Nc3sccc3C#N)[nH]c2c1	8	13µM*	u	4%	-15	23µM*
O=C(O)c1ccc(-c2ccc(CNC3CCCCC3)o2)cc1	x	x	x	x	5	x
O=C(N/N=C/c1ccc([N+](=O)[O-])o1)C1CCCC1	36	-28%	u	-38%	-7	u
CC1Cc2ccccc2N1C(=O)CN1CCN(S(=O)(=O)c2ccc3c(c2)OCCCO3)CC1 (stereo not given)	u	x	u	x	-15	-23%
SMILES	IL1B secr inh	Gal4-VP16 FLuc	TDP1 cell noCPT	RORg inh	LDHA block	DT40 TDP1 CPT
Cc1ccccc1-c1nc(-c2ccc(NC(=O)c3ccc(Br)o3)cc2)no1	6	-13%	u	u	-19	16µM*
CCC(C)(C)NC(=O)CCCSc1nc2ccccc2s1	-17	-51%	u	-40%	0	u
Cc1cccc(OCC(=O)Nc2cc(C)c(O)c(-c3nc4ccccc4o3)c2)c1	x	x	u	x	2	11µM*
COc1ccc(C2=Nn3c(nnc3-c3cccc(F)c3)SC2)cc1	x	x	x	x	9	x
Cc1cc2oc(C(=O)Nc3ccccc3Cl)cc(=O)c2cc1C	x	x	x	x	-2	x
COc1ccc(-c2cc(=O)c3ccccc3o2)cc1	15	7%	u	-9%	-14	u
COc1ccccc1CNc1nc(NCCNC(C)=O)c2sccc2n1	87	x	u	x	-5	u
COC(=O)c1cccc(NC(=O)NCc2c(-n3cccc3)sc3c2CCN(C)C3)c1	x	x	x	x	6	x
CCNC(=O)NC(=O)C(C)Oc1ccc(C(=O)c2ccc(Cl)cc2)cc1 (stereo not given)	x	x	x	x	5	x
O=C(c1nn(Cc2ccccc2)c(=O)c2ccccc12)N1CCc2ccccc2C1	-23	-10%	16µM*	21%	-4	-27%
CCc1ccc2c(c1)C(=O)C(=O)N2CCS(=O)(=O)c1ccccc1	26	-8%	2.6µM*	12%	25	2.9µM*
CCCOc1cc(OCCC)cc(C(=O)Nc2cccc(-c3nc4ncccc4o3)c2)c1	x	x	x	x	0	x
CC(C)C(NC(=O)c1cccc(NC(N)=O)c1)c1ccc(Cl)cc1 (stereo not given)	x	x	x	x	2	x
COc1cccc(/C=N/NC(=S)NCc2ccco2)c1OC	-2	u	u	3.5µM*	-6	u
O=C(CN(c1cccc(C(F)(F)F)c1)S(=O)(=O)c1ccc(Cl)c([N+](=O)[O-])c1)NCc1ccccc1	-11	u	u	-31%	-6	-23%
COc1cc(OC)c(C(=O)C=Cc2ccc(OC)c(OC)c2)c(OC)c1	-101*	x	u	x	5	u
CCCC#Cc1ccc2c(c1)O[C@H](CN(C)S(=O)(=O)c1cccc(OC)c1)[C@H](C)CN([C@H](C)CO)S2(=O)=O	-16	x	16µM*	x	1	15µM*
N#C/C(=C(/O)c1ccc([N+](=O)[O-])s1)c1nc2ccccc2[nH]1	-17	-25%	1µM*	-40%	-6	-87%
COC(=O)c1ccc(NC(=O)c2cc3sccc3n2C)cc1	6	-12%	u	38%	8	29µM*
N#C/C(=C/c1ccc(-c2ccc(Cl)cc2)o1)C(=O)NC1CC1	x	x	x	x	3	x
CCC(CO)n1c(=S)[nH]c2cc(OC)c(OC)cc2c1=O (stereo not given)	14	u	8%	11µM*	-9	12%
CC1(C)CC(NCCC(=O)NC2CC(C)(C)NC(C)(C)C2)CC(C)(C)N1	x	x	x	x	-7	x
O=C(O)c1ccc(Cl)c(S(=O)(=O)N(Cc2ccccc2)c2ccc(Cl)cc2)c1	-6	-6%	-6%	0%	1	-13%
